Test [1] can be described thus: sensitizers of A549 cells to miR-34 induction, primary screen, imaging, A549 dox-inducible miR-34, nuclei and caspase counts (AID 1347080;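 active = compounds whose cell count with miR-34 switched on is under 0.7 times the count with it off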). As to conditions: A549 miR-34 inducible, Hoechst nuclei count, 48 h.
Test [2] in a line: survival rescue of mitochondrial mutant cells in low glucose, primary screen, MELAS cybrids, Rieske KO mouse fibroblasts, CellTiter-Glo (AID 1508586).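 Note: z relative to plate mean and SD of compound and empty wells.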 Background: Cellular ATP, detected with luciferase, serves as a proxy for viable cell number.
Where [3] appears, read: stronger effect = lower value, cell number ratio, induced over uninduced.
The mark [4] stands for this setting: measured here: relative caspase fold change +Dox/-Dox.
Where [5] appears, read: measured here: total cells with miR-34 induction, stronger effect = lower value.
[6] abbreviates: measured here: total cells without miR-34 induction.
Where [7] appears, read: MELAS cybrid survival, CellTiter-Glo 48 h, stronger effect = higher value.
Where [8] appears, read: Rieske KO mouse fibroblast survival, CellTiter-Glo 72 h.

Activity calls are given as the source filed them.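 Rule for the calls, unless noted: active = mean z-score across replicates of 1.96 or higher in either the MELAS or the Rieske mutant cell line; inactive = the rest.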
Note: test concentration not given here.

`N#CSc1cc(SC#N)c(N)nc1N`: the fold change was 1.07 (inactive) in test [1] (setting [3]) and 0.703 in test [1] (setting [4]). Besides, the cell count in test [1] (setting [5]) stood at 1940; in test [1] (setting [6]), 1820. Moreover, the figures for the z-score in test [2] (setting [7]) and in test [2] (setting [8]) were -0.481 (inactive) and -2.9, respectively.

Take `CCC1OC(=O)C(C)C(OC2C[C@@](C)(OC)C(O)C(C)O2)C(C)C(OC2OC(C)CC(N(C)C)C2O)[C@@](C)(O)CC(C)[C@@H]2NC(COCCOC)OC(C2C)[C@]1(C)O` (stereo partly drawn): the fold change in test [1] (setting [3]) is 0.923 (inactive); in test [1] (setting [4]), 0.895. The cell count in test [1] (setting [5]) was 8840; in test [1] (setting [6]), 9580. Moreover, the z-score in test [2] (setting [7]) is -0.208 (inactive); in test [2] (setting [8]), -0.128.

As to `CCOC(=O)C1=C(N)Oc2ccc(Br)cc2[C@H]1C(C#N)C(=O)OCC` (stereo partly drawn), the figures for the fold change in test [1] (setting [3]) and in test [1] (setting [4]) were 0.989 (inactive) and 0.887, respectively. Moreover, the cell count in test [1] (setting [5]) is 5900; in test [1] (setting [6]), 5960. Moreover, the results for the z-score in test [2] (setting [7]) and in test [2] (setting [8]) were -0.334 (inactive) and 0.811, respectively.

On to `Cc1[nH]c2ccccc2c1CCNC(=O)c1cccs1`, for which the results for the fold change in test [1] (setting [3]) and in test [1] (setting [4]) were 0.913 (inactive) and 0.438, respectively. The cell count in test [1] (setting [5]) stood at 7830; in test [1] (setting [6]) it was 8570. The z-score is -0.422 (inactive) in test [2] (setting [7]) and 0.75 in test [2] (setting [8]).

Turning to `COC(=O)C=CC(=O)OC`, the fold change in test [1] (setting [3]) was 0.917 (inactive); in test [1] (setting [4]) it was 0.928. The cell count in test [1] (setting [5]) turned out to be 10100; in test [1] (setting [6]), 11000. Moreover, the z-score in test [2] (setting [7]) was -0.336 (inactive); in test [2] (setting [8]) it was 0.844.

For `COC(=O)C1C(OC)C(OC(=O)c2cc(OC)c(OC)c(OC)c2)C[C@@H]2CN3CCc4c([nH]c5cc(OC)ccc45)[C@H]3C[C@H]12` (stereo partly drawn), the fold change was 0.925 (inactive) in test [1] (setting [3]) and 0.845 in test [1] (setting [4]). Also, the cell count was determined as 7190 in test [1] (setting [5]) and 7770 in test [1] (setting [6]). The z-score in test [2] (setting [7]) is -0.484 (inactive); in test [2] (setting [8]), 0.995.

Consider `O=C(C=Cc1ccc(CN(CCO)CCc2c[nH]c3ccccc23)cc1)NO`, for which the fold change in test [1] (setting [3]) was 0.866 (inactive); in test [1] (setting [4]), 0.616. The cell count stood at 944 in test [1] (setting [5]) and 1090 in test [1] (setting [6]). Also, the z-score was -0.188 (inactive) in test [2] (setting [7]) and -2.63 in test [2] (setting [8]).

For the molecule `CCN1CCN(C(=O)NC(C(=O)NC2C(=O)N3C(C(=O)O)=C(CSc4nnnn4C)CS[C@H]23)c2ccc(O)cc2)C(=O)C1=O` (stereo partly drawn), the fold change in test [1] (setting [3]) was 0.907 (inactive); in test [1] (setting [4]), 0.724. In addition, the figures for the cell count in test [1] (setting [5]) and in test [1] (setting [6]) were 7730 and 8520, respectively. In addition, the z-score in test [2] (setting [7]) was 0.121 (inactive); in test [2] (setting [8]), 0.0185.

In the case of `CC(=Cc1ccccc1)C=C1SC(=S)N(CC(=O)O)C1=O`, the fold change in test [1] (setting [3]) is 0.909 (inactive); in test [1] (setting [4]) it was 0.759. The cell count in test [1] (setting [5]) was 8290; in test [1] (setting [6]) it was 9130. The z-score in test [2] (setting [7]) is -0.0963 (inactive); in test [2] (setting [8]), 0.707.

For the molecule `COc1cc(C(C)=O)ccc1O`, the fold change in test [1] (setting [3]) is 0.901 (inactive); in test [1] (setting [4]) it was 0.815. Further, the cell count in test [1] (setting [5]) turned out to be 7660; in test [1] (setting [6]) it was 8500. Besides, the z-score in test [2] (setting [7]) was -0.427 (inactive); in test [2] (setting [8]), -0.0762.

Regarding `O=C(NCC(O)CO)c1ccncc1Nc1ccc(I)cc1F` (stereo not drawn), the fold change is 1.05 (inactive) in test [1] (setting [3]) and 0.75 in test [1] (setting [4]). For the same molecule, the values for the cell count in test [1] (setting [5]) and in test [1] (setting [6]) were 3270 and 3120, respectively. Besides, the z-score in test [2] (setting [7]) is -0.688 (inactive); in test [2] (setting [8]), -1.18.

As for `COc1cc(F)c(F)c(Nc2ccc(I)cc2F)c1NS(=O)(=O)C1(CC(O)CO)CC1` (stereo not drawn), the fold change in test [1] (setting [3]) was 0.923 (inactive); in test [1] (setting [4]), 0.76. Further, the cell count came to 2970 in test [1] (setting [5]) and 3220 in test [1] (setting [6]). The z-score in test [2] (setting [7]) is -0.764 (inactive); in test [2] (setting [8]) it was -0.645.

Regarding `CCC(C)(C)C(=O)OC1CC(C)C=C2C=CC(C)C(CC[C@@H]3CC(O)CC(=O)O3)[C@H]21` (stereo partly drawn), the fold change was 1.33 (inactive) in test [1] (setting [3]) and 0.766 in test [1] (setting [4]). In addition, the cell count in test [1] (setting [5]) came out at 2960; in test [1] (setting [6]) it was 2220. Also, the figures for the z-score in test [2] (setting [7]) and in test [2] (setting [8]) were 1.26 (inactive) and -1.5, respectively.

Consider `N#CC(=C1SCC(c2ccc(Cl)cc2Cl)S1)n1ccnc1` (stereo not drawn), for which the fold change is 0.898 (inactive) in test [1] (setting [3]) and 1.64 in test [1] (setting [4]). In addition, the cell count in test [1] (setting [5]) came to 8130; in test [1] (setting [6]) it was 9050. Also, the values for the z-score in test [2] (setting [7]) and in test [2] (setting [8]) were -0.162 (inactive) and -0.0913, respectively.

For the molecule `CCC(=O)OCC(=O)[C@]1(OC(=O)CC)C(C)C[C@H]2[C@@H]3CCC4=CC(=O)C=C[C@]4(C)[C@]3(Cl)C(O)C[C@@]21C` (stereo partly drawn), the fold change was 0.952 (inactive) in test [1] (setting [3]) and 0.747 in test [1] (setting [4]). The cell count in test [1] (setting [5]) is 5950; in test [1] (setting [6]), 6250. In addition, the z-score in test [2] (setting [7]) is -0.503 (inactive); in test [2] (setting [8]), -0.134.

With `C[C@]12CC[C@H]3c4ccc(O)cc4CC[C@H]3[C@@H]1CCC2OC(=O)CCC1CCCC1` (stereo partly drawn), the fold change in test [1] (setting [3]) was 0.984 (inactive); in test [1] (setting [4]), 0.876. Moreover, the cell count in test [1] (setting [5]) turned out to be 8050; in test [1] (setting [6]) it was 8180. Moreover, the z-score in test [2] (setting [7]) is -0.17 (inactive); in test [2] (setting [8]), -0.155.

Regarding `N#Cc1cc(CN2CCC(Nc3ncnc4sc(Cl)cc34)CC2)ccc1F`, the fold change in test [1] (setting [3]) is 0.932 (inactive); in test [1] (setting [4]), 0.447. Further, the cell count was 6280 in test [1] (setting [5]) and 6740 in test [1] (setting [6]). In addition, the z-score in test [2] (setting [7]) was -0.501 (inactive); in test [2] (setting [8]) it was -0.555.

`CON=C(C(=O)NC1C(=O)N2C(C(=O)OCOC(=O)C(C)(C)C)=C(C=Cc3scnc3C)CS[C@H]12)c1csc(N)n1` (stereo partly drawn): the figures for the fold change in test [1] (setting [3]) and in test [1] (setting [4]) were 0.852 (inactive) and 0.561, respectively. Also, the cell count in test [1] (setting [5]) stood at 7580; in test [1] (setting [6]) it was 8900. Besides, the results for the z-score in test [2] (setting [7]) and in test [2] (setting [8]) were -0.26 (inactive) and 0.818, respectively.

Consider `CCC(=O)NCCC1CCc2ccc3c(c21)CCO3` (stereo not drawn), for which the fold change in test [1] (setting [3]) was 0.931 (inactive); in test [1] (setting [4]), 4.33. In addition, the cell count in test [1] (setting [5]) turned out to be 8720; in test [1] (setting [6]), 9370. The z-score in test [2] (setting [7]) was -0.89 (inactive); in test [2] (setting [8]), 0.046.

Turning to `CCCCc1nc2cc(C=CC(=O)NO)ccc2n1CCN(CC)CC`, the results for the fold change in test [1] (setting [3]) and in test [1] (setting [4]) were 1.12 (inactive) and 0.731, respectively. Moreover, the cell count was determined as 1070 in test [1] (setting [5]) and 951 in test [1] (setting [6]). Further, the z-score in test [2] (setting [7]) is 0.665 (inactive); in test [2] (setting [8]), -0.474.

As for `Brc1ccc(C2CN3CCSC3=N2)cc1` (stereo not drawn), the fold change in test [1] (setting [3]) is 0.957 (inactive); in test [1] (setting [4]), 0.301. Besides, the cell count in test [1] (setting [5]) was found to be 9050; in test [1] (setting [6]) it was 9460. The z-score was -0.426 (inactive) in test [2] (setting [7]) and -0.0963 in test [2] (setting [8]).

Consider `COc1ccc(-c2cc(=O)c3c(O)cc(OC4OC(COC5OC(C)C(O)C(O)C5O)C(O)C(O)C4O)cc3o2)cc1O` (stereo not drawn), for which the values for the fold change in test [1] (setting [3]) and in test [1] (setting [4]) were 0.912 (inactive) and 0.985, respectively. Also, the cell count in test [1] (setting [5]) amounted to 7570; in test [1] (setting [6]) it was 8300. Further, the z-score in test [2] (setting [7]) was -0.28 (inactive); in test [2] (setting [8]), 0.179.

As for `Oc1cc(O)cc(C=Cc2ccc(O)c(O)c2)c1`, the fold change in test [1] (setting [3]) was 0.901 (inactive); in test [1] (setting [4]) it was 0.971. For the same molecule, the cell count in test [1] (setting [5]) is 9720; in test [1] (setting [6]), 10800. For the same molecule, the z-score is -0.345 (inactive) in test [2] (setting [7]) and 0.783 in test [2] (setting [8]).

(Values after PubChem BioAssay.)
